# rRNA inh HTS: inhibits bacterial ribosomal RNA function over humanized ribosomes; E. coli WT GFP vs humanized-ribosome RFP mutants, fluorescence, 24 h; active compounds read low; DMSO median 0, no signal -100; GFP signal change (wild-type ribosome), % (test concentration not listed); hit rate 1.6% among 350,000;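 active means significant combined selectivity score with lowered wild-type GFP, culture density cut under 30%, mutant RFP and density less affected; inactive means any of these conditions unmet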
# DENV2 CPE rescue: inhibitors of DENV2 cytopathic effect | DENV2-infected cells, cytopathic effect rescue, plate reader | CPE inhibition, % at 9.99 µM | hit rate 1.7% among 350,000 | AID 651640; in the data active means CPE inhibition above about 20%, passing the limit was not always enough; inconclusive means no clear call, values can overlap the other calls; tested in BHK-21 cells;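 further: 0% = median of neutral control wells and 100% = median of positive control wells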
# PGC1a acetyl inh: PGC1a acetylation modulation, inhibitor mode | U2OS PGC1a acetylation, AlphaScreen anti-acetyl-lysine; with virally co-expressed GCN5 acetyltransferase | inhibition, % at 15.6 µM | hit rate 0.17% among 350,000 | AID 651687;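 active means every replicate shows inhibition of at least 40%; inconclusive means mean inhibition at least 40% but some replicate below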;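 further: 0% = neutral control wells and 100% = positive control wells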
# GSIS activator: primary screen for activators of insulin secretion dependent on glucose, INS-1E cells, GLuc reporter luminescence; INS-1E GLuc reporter insulin secretion, 2-3 h; activation, % at 16.6 µM; hit rate 0.61% among 370,000; AID 743287;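 active means lowest replicate activation of at least 40%, so every replicate reaches that level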;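 further: 0% = median of neutral control wells and 100% = median of IBMX positive control wells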
# CaV13 FRET inh: Primary screen for inhibitors of IQ motif and Ca2+-dependent inactivation inhibitor domain binding in CACNA1D, Förster resonance energy transfer in living cells, …. inhibition, % at 12.3 µM. hit rate 0.098% among 340,000. HEK cells, CFP/YFP FRET ICDI-IQ, plate reader, 10 min; percent FRET-ratio fall versus neutral wells;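 active means mean replicate inhibition of at least 30% and at least 1% of replicates passing that level; inconclusive means only one of the two criteria is met; inactive means neither criterion is met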;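 further: 0% = median of the neutral control wells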
# ERAP1 inh: inhibitors of human ERAP1 aminopeptidase; recombinant ERAP1, Leu-AMC fluorescence, 60 min; hit rate 0.15% among 340,000; Q9NZ08; inhibition, % at 10.7 µM;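 active means mean replicate inhibition of at least 30%, or all replicates individually reaching that 30% level; inactive means mean below 30% and not every replicate reaching it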;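 further: 0% = neutral control wells and 100% = L-leucinethiol positive control wells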
# Target sequence (Q9NZ08 whole entry, looked up): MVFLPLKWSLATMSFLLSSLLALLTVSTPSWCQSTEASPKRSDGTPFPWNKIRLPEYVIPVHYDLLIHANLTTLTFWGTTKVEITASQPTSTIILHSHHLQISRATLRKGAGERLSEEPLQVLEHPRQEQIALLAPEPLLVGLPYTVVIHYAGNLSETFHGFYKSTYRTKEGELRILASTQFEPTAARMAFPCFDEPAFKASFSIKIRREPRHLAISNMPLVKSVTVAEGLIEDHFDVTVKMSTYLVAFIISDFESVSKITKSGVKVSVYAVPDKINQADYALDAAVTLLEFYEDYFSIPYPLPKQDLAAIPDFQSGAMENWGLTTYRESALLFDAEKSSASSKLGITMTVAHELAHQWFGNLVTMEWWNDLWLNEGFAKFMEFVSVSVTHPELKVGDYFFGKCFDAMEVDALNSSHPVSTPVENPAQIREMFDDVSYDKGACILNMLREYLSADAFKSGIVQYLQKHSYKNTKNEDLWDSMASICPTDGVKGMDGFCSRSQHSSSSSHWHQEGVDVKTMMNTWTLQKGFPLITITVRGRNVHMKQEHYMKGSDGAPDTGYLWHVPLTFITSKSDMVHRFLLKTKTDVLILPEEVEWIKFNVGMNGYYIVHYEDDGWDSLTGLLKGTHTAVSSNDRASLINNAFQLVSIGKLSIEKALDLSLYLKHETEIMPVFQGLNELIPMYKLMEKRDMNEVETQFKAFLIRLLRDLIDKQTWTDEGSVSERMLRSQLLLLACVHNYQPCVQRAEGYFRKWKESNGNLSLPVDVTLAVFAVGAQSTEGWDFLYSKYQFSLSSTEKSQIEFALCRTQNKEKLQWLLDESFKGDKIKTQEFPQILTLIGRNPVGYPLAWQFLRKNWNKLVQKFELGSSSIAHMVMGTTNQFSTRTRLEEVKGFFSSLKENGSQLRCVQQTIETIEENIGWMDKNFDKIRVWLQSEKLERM
# * marks the source's active call; other numbers are inactive results; ? = inconclusive; / = no result given. Shown are actives, neighbours in structure and some others; about 3.2% of the full set was active somewhere.
SMILES,rRNA inh HTS,DENV2 CPE rescue,PGC1a acetyl inh,GSIS activator,CaV13 FRET inh,ERAP1 inh
CC(C)CC#Cc1ccc2c(c1)O[C@H](CN(C)Cc1ccccc1)[C@H](C)CN([C@H](C)CO)S2(=O)=O,-8,/,-2,-13,/,/
COc1cccc(C(=O)N2C[C@H]3[C@@H](c4ccccc42)[C@H](CO)N3C(=O)c2ccc(F)cc2)c1,3,27*,-4,6,/,3
Cc1ccccc1NC(=O)Nc1nnc([C@@H]2C[C@H](O)[C@@H](CO)O2)s1,7,6,/,6,-4,0
Cc1cccc(-c2ccc([C@@H]3[C@H](CO)N4CCCCN(S(=O)(=O)c5cccc(C)c5)C[C@@H]34)cc2)c1,-28*,23*,-12,-7,/,-2
CCn1c(SCC(=O)N/N=C/c2ccc(OC)c(OC)c2)nc2ccccc21,/,/,-9,84*,-10,/
O=c1c2c([N+](=O)[O-])cc([N+](=O)[O-])cc2sn1Cc1ccccc1,-5,16,/,128*,-4,88*
Nc1ccc(Oc2ccc3nc(-c4ccccc4)c(-c4ccccc4)nc3c2)cc1,/,/,18,/,1,/
CC(=O)Nc1ccc2c(=O)n(-c3ccccc3)sc2c1,0,5,/,30,-6,/
CCCN(C)C[C@H]1Oc2ncc(C#CC3CC3)cc2C(=O)N([C@@H](C)CO)C[C@@H]1C,3,/,1,4,/,/
O=C1c2cc([N+](=O)[O-])ccc2-c2ncccc21,-12,51*,/,1,-5,/
Cc1ccc(NC(=O)CCC(=O)N/N=C/c2ccc(O)cc2O)cc1,-12*,8,/,-4,-4,1
CCN(CC)CCN(C(=O)c1cc2ccccc2cc1OC)c1nc2ccc(OC)cc2s1,-35,0,3,-60,-2,-2
O=C(OCc1ccccc1)c1cnc(Cl)c(Cl)c1,-2,-1,6,9,-4,1
NNC(=S)NC1CC2CC1C1C=CCC21 (stereo unspecified),-21*,-5,/,8,-15,1
CO[C@@H]1CN(C)C(=O)c2ccc(NS(=O)(=O)c3cn(C)cn3)cc2OC[C@@H](C)N(CC2CC2)C[C@H]1C,4,21*,0,23,/,1
CCCCN1C=C(C(C)=O)C(=O)CC1,4,47*,6,-4,-10,0
COc1ccc(NC(=O)Nc2ccc3c(c2)C(=O)N([C@H](C)CO)C[C@@H](C)[C@H](CN(C)S(=O)(=O)c2ccccc2)OCCCC[C@H](C)O3)cc1,2,30*,-9,9,/,3
C[C@H](CO)N1C[C@H](C)[C@@H](CN(C)C(=O)Nc2ccc(F)cc2)Oc2cc(/C=C/c3ccccc3)ccc2S1(=O)=O,0,-2,7,-19,/,0
CC(C)c1cc(C(C)C)c(S(=O)(=O)N2CCNCC2)c(C(C)C)c1,-44*,0,-25,-20,5,1
COc1cc(NC(=O)[C@@H](Cc2ccccc2)NC(=O)[C@H]2O[C@@H](n3ccc(=O)[nH]c3=O)[C@H](O)[C@@H]2O)cc(OC)c1OC,13,43*,/,6,-2,-2
CCC(=O)N1CC2(C1)CN(C(=O)CC)[C@H](CO)c1[nH]c3cc(OC)ccc3c12,7,?,/,12,/,-3
CC(=O)c1ccc(N2CCN(C(=S)Nc3ccccc3)CC2)cc1,/,/,-15,-17,/,/
COc1ccc(-c2ccc3c(c2)[C@@H]2[C@@H](CCN2C(=O)c2cccc(F)c2)[C@H](CO)N3C)cc1,-1,-10,-2,-7,/,-1
CCN1C[C@@H]2[C@@H]3C(=O)N(Cc4ccccc4)C(=O)[C@@H]3[C@](Cc3ccccc3)(C1=O)N2C(=O)c1ccc(Br)cc1,-10,68*,-3,-18,-11,-4
CCOc1ccc(/C=C2\SC(=S)NC2=O)cc1OC,-7,-2,/,-60,-4,13
SMILES,rRNA inh HTS,DENV2 CPE rescue,PGC1a acetyl inh,GSIS activator,CaV13 FRET inh,ERAP1 inh
COc1ccc(-c2cc(C(=O)N(C)Cc3ccc(F)cc3)c3ccccc3n2)cc1OC,-28*,1,/,-4,-6,9
CCOc1ccc(OCCn2c(=S)[nH]c3c(N)ncnc32)cc1,-31*,-4,2,-6,0,-6
O=C(O)COc1ccc(/C=C2\SC(=Nc3ccccc3)N(c3ccccc3)C2=O)cc1,5,/,/,17,-4,-1
N#C[C@H]1[C@@H](c2ccc(C3=CCCCC3)cc2)[C@H](CO)N1C(=O)NC1CCCC1,1,10,-7,2,/,/
CC1=NN(c2ccccc2)C(=O)C1C=Nc1ccccc1O (stereo unspecified),-19*,-6,6,-11,-5,-2
CC(=O)c1cnc(SCc2ccc(Cl)cc2)nc1C,-28*,-1,0,-2,-7,7
Cc1ccc(NC(=O)COC(=O)c2ccc(OC(F)F)cc2)cc1S(=O)(=O)N1CCCCC1,-7,-7,/,-5,-3,-6
CC1(C)C2CCC(C2)C1(C)N=C1OC(CCl)CS1 (stereo unspecified),-22*,-3,4,-13,-4,-1
C[C@@H]1CN([C@H](C)CO)C(=O)Cc2cc(NC(=O)c3ccncc3)ccc2O[C@H]1CN(C)C(=O)Nc1ccccc1,/,?,2,/,/,10
Cc1noc(C)c1NC(=O)N(C)C[C@@H]1OCCCC[C@H](C)Oc2ccc(NC(=O)NC3CCCCC3)cc2C(=O)N([C@@H](C)CO)C[C@H]1C,3,44*,-9,8,/,-5
COc1ccccc1N1CCN(Cc2ccc(C(=O)O)cc2)CC1,14,0,3,2,-2,-2
CC1CCCC=CC2CC(OC(=O)CN(C)C)CC2C(O)C=CC(=O)O1 (stereo unspecified),0,-30,67*,/,-5,-5
O=C(NCC1CCCO1)c1ccccc1OCc1ccc(F)cc1 (stereo unspecified),3,9,2,15,-15,2
COc1ccc(NC(=O)N(C)C[C@@H]2Oc3c(NC(=O)c4nc5ccccc5s4)cccc3C(=O)N([C@H](C)CO)C[C@@H]2C)cc1,-10,7,9,-28,/,0
Cc1ccc(S(=O)(=O)Nc2ccc3c(c2)C(=O)N([C@@H](C)CO)C[C@@H](C)[C@H](CN(C)S(=O)(=O)c2ccc(F)cc2)O3)cc1,-7,-5,-8,-17,/,-3
